Laboratory results published in PubChem BioAssay (EPA / NIEHS).
Records with an inconclusive call do not appear. The source made the active and inactive calls. The calls were made as follows: active = hit-call score of the fitted dose curve at least 0.9, where 1 is the maximum; inconclusive = response in the unintended direction; inactive = score below 0.9.

Experiment: CCTE_Deisenroth_AIME_384WELL_CTox_Inactive: Cytotoxicity Assessment (CTOX) in CCTE's 384-well Estrogen Receptor Transactivation Assay without AIME metabolic competence (metabolism negative), Deisenroth Lab (AID 2284039);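 also: cell viability via live-cell protease substrate cleaved to fluorescent probe; cells exposed 24 h to medium preincubated 2 h with alginate-water beads without S9; loss of fluorescence signal means loss of viability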
Method: CCTE_Deisenroth_AIME_384WELL (AIME metabolism assay) is a cell-based, single-readout assay that uses VM7Luc4E2, a human mammary gland/breast cell line, with measurements taken at 24 hour after chemical dosing in a 384-well plate.CCTE_Deisenroth_AIME_384WELL_CTox_Inactive is one of four assay components measured or calculated from the CCTE_Deisenroth_AIME_384WELL assay. It is designed to make measurements of a protease substrate, a type of viability indicator, as detected with substrate cleavage to a fluorescent probe in living cells.CCTE_Deisenroth_AIME_384WELL_CTox_Inactive is a component of the CCTE_Deisenroth_AIME_384WELL assay that measures the effect of retroftting the VM7Luc ERTA assay with the Alginate Immobolization of Metabolic Enzymes (AIME) metabolism method. AIME is optimized to impart phase I hepatic metabolism using phenobarbital/beta-naphthoflavone induced hepatic S9 from male Sprague Dawley rats. Parent chemicals are incubated for 2 hours in the AIME assay prior to transfer to the VM7Luc ERTA assay plate. […] This endpoint evaluates cytotoxicity in metabolism negative mode. Using a type of flourescent probe in VM7Luc cells, loss-of-signal activity can be used to understand loss of viability. This assay endpoint, CCTE_Deisenroth_AIME_384WELL_CTox_Inactive, was analyzed with bidirectional fitting in the ERTA assay.
The AIME procedure consists of a preparative "pre-stamping" step using a barium chloride/poly-L-lysine (PLL) solution followed by "stamping" the lid in alginate-hepatic S9 (metabolism positive) or alginate-water (metabolism negative) to form microspheres. Once stamping is completed, the AIME lids are placed in duplicate microplates (metabolism positive or negative) containing chemical solutions and incubated for two hours to facilitate metabolic reactions. The conditioned medium, containing parent chemical or metabolites, is then transferred to the cell-based VM7Luc Estrogen Receptor Transactivation Assay (ERTA) for 24 hours. A typical experimental design tests a 10-point concentration series (0.002 - 200 uM) for 8 compounds (96-well format)1 or 32 compounds (384-well format)2 in single technical replicate. AIME assay controls include trans-stilbene (bioactivated control) and ethylparaben (bioinactivated control). ERTA assay plate controls include 17-beta estradiol (positive control) and DMSO (solvent control). Experiments typically comprise a minimum of four experimental replicates (n=4).

Compound | outcome | AC50
O=C(O)c1cccnc1 | inactive | –
CC1(C)C(=O)NC(=O)N1CO | inactive | –
O=[Si]=O | inactive | –
O=C(O)c1[nH]n(-c2ccc(S(=O)(=O)O)cc2)c(=O)c1N=Nc1ccc(S(=O)(=O)O)cc1 | – | 100 µM (active)
C/C=C/C=C/C(=O)O | inactive | –
O=C1CCCCC1 | inactive | –
NC=O | inactive | –
O=C1O[C@H]([C@H](O)CO)C(O)=C1O | inactive | –
Oc1ccccc1O | – | 51.8 µM (active)
CCOCCOCCO | inactive | –
CC(=O)O | inactive | –
C/C=C/c1ccc(OC)cc1 | inactive | –
Nc1nc(=S)c2[nH]cnc2[nH]1 | inactive | –
CC(C)OC(=O)C(C)(C)Oc1ccc(C(=O)c2ccc(Cl)cc2)cc1 | inactive | –
Cc1ccc(C(C)(C)C)c(O)c1 | inactive | –
CCCCCCCC(=O)OC | inactive | –
CC(C)NCC(O)c1ccc(O)c(O)c1 (configuration not stated) | – | 100 µM (active)
CC1=C(C)S(=O)(=O)CCS1(=O)=O | – | 100 µM (active)
CN(C)CCCN(C)CCCN(C)C | inactive | –
CC(=O)CC(c1ccccc1)c1c(O)c2ccccc2oc1=O (configuration not stated) | inactive | –
CSc1ccc(Oc2ccc(S(N)(=O)=O)cc2CN(C)C)cc1C | inactive | –
CCCCC(CC)CO (configuration not stated) | inactive | –
CCCCCCC(C=O)=Cc1ccccc1 | inactive | –
c1ccc2occc2c1 | inactive | –
CCCCCCC(CCCCCCCCCCC(=O)OCC(COC(C)=O)OC(C)=O)OC(C)=O (configuration not stated) | inactive | –
Cc1occc(=O)c1O | inactive | –
CC(C)c1cccc(C(C)C)c1 | inactive | –
